# Source: PubChem BioAssay (several laboratories)
# Only some compounds are listed: those with a hit (about 1.6% of all), similar ones and a draw of the others.
# eIF4H FP inh – inhibitors of RNA binding by human eIF4H. Q15056. eIF4H fluorescence polarization binding assay. 0.94% of 290,000 active. AID 2012. inhibition, % at 35 µM;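 note: calls also rest on retests at 20 µM and on dose response follow-up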
# eIF4E 4G PPI – eIF4E/eIF4G interaction inhibition in translation initiation; P63073+Q04637; TR-FRET eIF4E-eIF4GI(517-606) binding, 2 h; inhibition, % at 21.7 µM; 0.37% of 220,000 active; AID 782;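 active = inhibition above about 30%, limit read from the data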;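 note: 0% = full FRET control wells and 100% = background wells lacking eIF4GI fragment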
# PERK inhibitor – inhibitors of human PERK kinase | Q9NZJ5 | CHO PERK-DD fusion, SEAP luminescence translation reporter | inhibition, % at 5.6 µM | 0.17% of 220,000 active | AID 1416;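 active = inhibition above the mean inhibition of all tested compounds plus 3 SD, set separately per screening campaign, cut at about 2.9% in these data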;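 note: PERK kinase domain activated by AP20187 dimerizer at 100 nM; 0% = DMSO with dimerizer and 100% = rapamycin at 8.4 µM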
# PABP polyA inh – PABP-poly(A) binding inhibition; P11940; PABP-poly(A) RNA binding, fluorescence polarization; inhibition, % at 35 µM; 1% of 290,000 active; AID 2014;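 note: calls also rest on retests at 20 µM and on dose response follow-up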
# PABP1 MLLE inh – blocks PAM2 peptide binding to the PABP1 MLLE domain; P11940; GST-MLLE / FITC-PAM2 fluorescence polarization; inhibition, % at 20 µM; 0.36% of 360,000 active; in the data active = inhibition above about 35%, passing the limit was not always enough;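 note: plate controls were DMSO wells with GST-MLLE for no effect and wells lacking GST-MLLE protein for full effect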
# Active calls of the source: *; ? = inconclusive; / = no result given; [ ] = another dose, or the depositor's remark. Unless noted, the rule behind the calls is not given here.
SMILES,eIF4H FP inh,eIF4E 4G PPI,PERK inhibitor,PABP polyA inh,PABP1 MLLE inh
Cn1nc(C(F)(F)F)cc1-c1ccc(/C=C(\C#N)C(=O)c2ccccc2)s1,102,1,0,19*,-72
COc1ccc2c(-c3ccccc3)cc(SCC(N)=O)nc2c1,80*,-13,1,53*,-77
Cc1nc2cc(C(=O)O)ccc2s1,-15,/,1,8,39*
COc1cc(/C=C2\SC(=O)N(Cc3ccc(Cl)cc3)C2=O)cc([N+](=O)[O-])c1O,15,61*,0,5,-5
O=C(COC(=O)c1cccc(NS(=O)(=O)c2ccc(F)c(F)c2)c1)NC(=O)NC1CCCC1,85,-1,0,6.1*,-4
CCOC(=O)c1cc(-c2ccc(OC)cc2)nc2c1c(C)nn2CCC(N)=S,-4,-3,0,-1,35*
Nc1nc(SCc2ccccc2Cl)c2ncn(C3OC(CO)C(O)C3O)c2n1 (stereo not drawn),/,/,/,/,4
COC(=O)c1cc(OC)c(OC)cc1NC(=O)CN1C(=O)c2ccccc2C1=O,-5,5,0,-4,-4
O=C(Nc1cccc(S(=O)(=O)N2CCCCC2)c1)C1COc2ccccc2O1 (stereo not drawn),/,/,/,/,-5
O=C1CN(C(=O)/C=C/c2ccco2)c2ccccc2N1,71*,13,0,14,-16
NC(=O)SCC(=O)Nc1ccc(Cl)c(Cl)c1,6,/,0,0,41*
OC[C@H]1O[C@@H](n2cnc3c(NC4CCCC4)nc(Cl)nc32)[C@H](O)[C@@H]1O,/,/,/,/,5
CCOc1ccc(C(=S)N2CCOCC2)cc1OC,0,2,0,-3,21
CC(=O)Nc1ccc(NC(=O)C(C)n2nc(C)c([N+](=O)[O-])c2C)cc1 (stereo not drawn),-4,2,3.0*,-6,-2
CC(Nc1ccc(F)cc1)=[N+](C)CCNS(=O)(=O)c1ccc(Cl)cc1,11,/,/,51*,-121
Cc1ccc(O)c(NC2=C(Cl)C(=O)N(Cc3ccccc3)C2=O)c1,9,31*,0,11,-6
O=C1C=C(c2ccc3cc[nH]c3c2)C[C@@H](c2ccc3c(c2)OCO3)C1,/,/,/,/,-9
O=C(NC(=S)NN1CCOCC1)c1cc(Br)ccc1Cl,/,/,/,/,15
CCCc1cc(=O)oc2c(CNc3ccc(OCC)cc3)c(O)ccc12,76,/,/,39*,-37
O=C(OCc1cn([C@H]2CN(Cc3cccs3)[C@@H](c3ccc(Cl)cc3)C[C@@H]2O)nn1)c1ccccc1,/,/,/,/,0
COc1ccccc1CN(C)C(=O)c1cccc(S(=O)(=O)N2CCc3ccccc3C2)c1,/,/,/,/,-11
CCCCCCCC[n+]1cccc(C(=O)N(CC)CC)c1,-2,0,0,-15,-9
COc1ccccc1NS(=O)(=O)c1ccc(C)c(C(=O)NCC(c2cccs2)N2CCOCC2)c1 (stereo not drawn),/,/,/,/,8
Cc1cc(C=C2C(=O)c3ccccc3C2=O)c(C)n1-c1ccc(Cl)cc1,63*,4,0,11,-16
COc1cccc(NC(=O)CN(C)CC(=O)NCc2ccco2)c1,/,/,/,/,-19
SMILES,eIF4H FP inh,eIF4E 4G PPI,PERK inhibitor,PABP polyA inh,PABP1 MLLE inh
Cc1cc(C(=O)CSc2nc(N)cc(N)n2)c(C)n1-c1cccc(C(F)(F)F)c1,56*,1,0,-3,-14
COc1ccc(S(=O)(=O)N2CCCC(C(=O)NCc3cccnc3)C2)cc1OC (stereo not drawn),/,/,/,/,-2
C[C@@H]1CN([C@@H](C)CO)C(=O)CCCn2nncc2CO[C@H]1CN(C)S(=O)(=O)c1ccc(Oc2ccccc2)nc1,/,/,/,/,-12
COc1cccc(C2c3[nH]c4ccccc4c3CCN2C(=O)Cn2cncn2)c1OC (stereo not drawn),-7,-1,1,2,1
COc1ccc2c(=O)c3c(=O)n(-c4ccc(C)cc4)c(-c4ccccc4)nc3oc2c1,7,-2,0,-1,/
Cc1c(NC(=S)NC(=O)c2cc3ccccc3o2)cccc1C(=O)O,7,/,/,9,39*
COc1ccc(CCNC(=O)CSc2ccc(-c3ccncc3)nn2)cc1,1.1*,2,1,55,3
Cc1ccc(NC(=O)CN2C(=O)N/C(=C/c3cccn3-c3ccc(C(=O)O)cc3)C2=O)cc1,88,34*,0,-8,-12
Cc1nc(S/C(=C/c2ccc(-c3ccc(C(=O)O)cc3)o2)C(=O)O)n[nH]1,75,1,0,44*,-18
Nc1ccc(N(c2ccccc2)c2ccc(N)cc2)cc1,6,41*[fluorescence artefact?],-1,2,-6
